Reference: PubChem BioAssay (EPA / NIEHS)
Records with an inconclusive call do not appear. The source holds several records for some structures; these can differ, active in one and inactive in another. Calls of active or inactive are those of the source. How the source made its calls: active means hit-call score of the fitted dose curve at least 0.9, where 1 is the maximum; inconclusive means response in the unintended direction; inactive means score below 0.9.

Target: human AKT serine/threonine Kinase 1 (AKT1), AKT1 (gene 207) (UniProt P31749)
Test: NVS_ENZ_hAKT1: NovaScreen (NVS) Enzymatic Assay for human AKT serine/threonine Kinase 1 (AKT1) (AID 2283138)
Summary of the method: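 Cell-free recombinant enzyme with substrate; activity read by fluorescence intensity after electrophoretic mobility shift separating substrate from product, 1 h after dosing. Single-concentration duplicates at 25 uM, then singleton concentration-response up to 50 uM; loss of signal versus DMSO.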

Chain of human AKT serine/threonine Kinase 1 (AKT1), AKT1 (gene 207) (P31749 whole entry, looked up): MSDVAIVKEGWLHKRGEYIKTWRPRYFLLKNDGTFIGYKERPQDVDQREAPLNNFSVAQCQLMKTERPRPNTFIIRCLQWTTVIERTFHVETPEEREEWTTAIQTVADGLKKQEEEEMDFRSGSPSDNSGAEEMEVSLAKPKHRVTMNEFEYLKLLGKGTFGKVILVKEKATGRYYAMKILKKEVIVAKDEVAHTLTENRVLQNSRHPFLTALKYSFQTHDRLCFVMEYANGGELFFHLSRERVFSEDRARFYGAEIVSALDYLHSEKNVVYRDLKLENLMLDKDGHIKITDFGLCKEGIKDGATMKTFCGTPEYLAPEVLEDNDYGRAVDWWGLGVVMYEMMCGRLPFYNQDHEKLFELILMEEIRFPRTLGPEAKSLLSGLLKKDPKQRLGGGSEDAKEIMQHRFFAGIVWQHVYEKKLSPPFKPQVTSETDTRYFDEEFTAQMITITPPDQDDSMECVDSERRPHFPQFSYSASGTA

Question: `CC/C(=C(\c1ccccc1)c1ccc(OCCN(C)C)cc1)c1ccccc1` was tested. Which AC50 did it give?
Answer: 33.4 µM (active)

Question: And the outcome?
Answer: inactive

Question: With `C#C[C@]1(O)CC[C@H]2[C@@H]3CCc4cc(O)ccc4[C@H]3CC[C@@]21C` as the molecule, how does the outcome read?
Answer: inactive

Question: Which outcome does the source give for `C=C(C)C(N)=O` here?
Answer: inactive

Question: With `O=C(c1ccc(OCCN2CCCCC2)cc1)c1c(-c2ccc(O)cc2)sc2cc(O)ccc12` as the molecule, how does the outcome read?
Answer: inactive

Target: human Beta-secretase (BACE), BACE1 (gene 23621) (UniProt P56817)
Test: NVS_ENZ_hBACE: NovaScreen (NVS) Enzymatic Assay for human Beta-secretase (BACE) (AID 2283140);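 further: hits are inhibitors that reduce fluorescent substrate signal versus DMSO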
Summary of the method: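 Cell-free fluorescence-intensity assay of recombinant BACE1 expressed in SF9 cells, read 1 hour after dosing. Loss of signal indicates reduced protease activity, fitted relative to DMSO negative control. Primary screen at 25 uM in duplicate; actives followed in concentration series.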

Chain of human Beta-secretase (BACE), BACE1 (gene 23621) (P56817 whole entry, looked up): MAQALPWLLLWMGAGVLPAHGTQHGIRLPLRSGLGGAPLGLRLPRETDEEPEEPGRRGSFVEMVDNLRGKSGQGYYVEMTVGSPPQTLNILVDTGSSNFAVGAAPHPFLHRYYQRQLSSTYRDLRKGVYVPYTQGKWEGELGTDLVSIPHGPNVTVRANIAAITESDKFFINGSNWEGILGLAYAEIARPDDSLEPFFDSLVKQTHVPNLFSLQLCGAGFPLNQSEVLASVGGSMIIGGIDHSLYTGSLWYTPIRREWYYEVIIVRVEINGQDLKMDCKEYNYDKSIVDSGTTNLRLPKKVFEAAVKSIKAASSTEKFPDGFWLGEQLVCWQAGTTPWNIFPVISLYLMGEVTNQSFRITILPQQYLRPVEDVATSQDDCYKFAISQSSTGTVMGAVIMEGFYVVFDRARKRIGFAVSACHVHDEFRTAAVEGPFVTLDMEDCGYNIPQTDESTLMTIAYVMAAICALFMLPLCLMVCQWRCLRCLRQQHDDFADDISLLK

Question: `CC/C(=C(\c1ccccc1)c1ccc(OCCN(C)C)cc1)c1ccccc1` was tested. Which outcome did it give?
Answer: inactive

Question: How did the AC50 turn out when `O=C1OC2(c3ccc(O)cc3Oc3cc(O)ccc32)c2ccccc21` was run?
Answer: 7.41 µM (active)

Question: `CC(=O)CCC=C(C)CCC=C(C)C` was tested. Which outcome did it give?
Answer: inactive

Question: How did the outcome turn out when `CC1=CC(C)C(C=O)C(C)C1` (stereo not given) (tested in a mixture with another compound) was run?
Answer: inactive

Question: How did the AC50 turn out when `O=C(c1ccc(OCCN2CCCCC2)cc1)c1c(-c2ccc(O)cc2)sc2cc(O)ccc12` was run?
Answer: 15.3 µM (active)
